Assay outcomes from PubChem.
This is a sample that favours compounds with a hit; in the whole collection about 11% have one here.
FLuc inh – blocks purified firefly luciferase enzyme activity; 76,000 tested, 2.5% active; P08659; purified P. pyralis luciferase, luminescence, biochemical; Potency, µM (titrated, usually from 115 µM), actives largely listed as inhibitors; active means well fitted curve in the direction sought with a large enough effect; inconclusive means small, poorly fitted or top-dose-only effect, or another doubt; inactive means no such curve, though single readings can be large; an effect the other way counts as inactive or inconclusive; further: nearly all actives have a fitted effect of over 65% in size
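Inhibitors were tested against purified firefly luciferase in a biochemical, low-substrate format (both substrates at 10uM) and luminescence measured with a CCD imager.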
HEK cytotox – HEK 293 cell cytotoxicity. HEK 293 viability, ATP luminescence (CellTiter-Glo), 48-72 h. Potency, µM (series often up to 115 µM), hits mostly inhibitors. 94,000 tested, 6.6% active. AID 1345083; active means well fitted curve in the direction sought with a large enough effect; inconclusive means small, poorly fitted or top-dose-only effect, or another doubt; inactive means no such curve, though single readings can be large; an effect the other way counts as inactive or inconclusive; further: nearly all actives have a fitted effect of over 60% in size
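HEK 293 cells seeded at 250 cells/well were exposed to compound for 48 or 72 hr at 37 degree Celsius. Viability taken as ATP content by CellTiter-Glo luminescence.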
NIH3T3 tox – cytotoxic compounds in NIH 3T3 cells | NIH 3T3 viability, CellTiter-Glo ATP luminescence, 48-72 h | Potency, µM (series often up to 96.7 µM), hits mostly inhibitors | 94,000 tested, 4.3% active; active means well fitted curve in the direction sought with a large enough effect; inconclusive means small, poorly fitted or top-dose-only effect, or another doubt; inactive means no such curve, though single readings can be large; an effect the other way counts as inactive or inconclusive; further: nearly all actives have a fitted effect of over 55% in size
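Cells were seeded at 400 per well, treated with pin-transferred compound, and kept 48 or 72 hr at 37 °C before CellTiter-Glo addition and luminescence imaging of cellular ATP.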
NPR1 antag – antagonists of human natriuretic peptide receptor Npr1 | P16066 | HEK293 hNpr1 GloSensor cGMP, ANP-stimulated luminescence | Potency, µM (highest dose often 46.3 µM), usual class: inhibitors | 76,000 tested, 1.6% active | AID 1347048; further: nearly all actives have a fitted effect of over 60% in size
Target sequence (P16066 whole entry, looked up): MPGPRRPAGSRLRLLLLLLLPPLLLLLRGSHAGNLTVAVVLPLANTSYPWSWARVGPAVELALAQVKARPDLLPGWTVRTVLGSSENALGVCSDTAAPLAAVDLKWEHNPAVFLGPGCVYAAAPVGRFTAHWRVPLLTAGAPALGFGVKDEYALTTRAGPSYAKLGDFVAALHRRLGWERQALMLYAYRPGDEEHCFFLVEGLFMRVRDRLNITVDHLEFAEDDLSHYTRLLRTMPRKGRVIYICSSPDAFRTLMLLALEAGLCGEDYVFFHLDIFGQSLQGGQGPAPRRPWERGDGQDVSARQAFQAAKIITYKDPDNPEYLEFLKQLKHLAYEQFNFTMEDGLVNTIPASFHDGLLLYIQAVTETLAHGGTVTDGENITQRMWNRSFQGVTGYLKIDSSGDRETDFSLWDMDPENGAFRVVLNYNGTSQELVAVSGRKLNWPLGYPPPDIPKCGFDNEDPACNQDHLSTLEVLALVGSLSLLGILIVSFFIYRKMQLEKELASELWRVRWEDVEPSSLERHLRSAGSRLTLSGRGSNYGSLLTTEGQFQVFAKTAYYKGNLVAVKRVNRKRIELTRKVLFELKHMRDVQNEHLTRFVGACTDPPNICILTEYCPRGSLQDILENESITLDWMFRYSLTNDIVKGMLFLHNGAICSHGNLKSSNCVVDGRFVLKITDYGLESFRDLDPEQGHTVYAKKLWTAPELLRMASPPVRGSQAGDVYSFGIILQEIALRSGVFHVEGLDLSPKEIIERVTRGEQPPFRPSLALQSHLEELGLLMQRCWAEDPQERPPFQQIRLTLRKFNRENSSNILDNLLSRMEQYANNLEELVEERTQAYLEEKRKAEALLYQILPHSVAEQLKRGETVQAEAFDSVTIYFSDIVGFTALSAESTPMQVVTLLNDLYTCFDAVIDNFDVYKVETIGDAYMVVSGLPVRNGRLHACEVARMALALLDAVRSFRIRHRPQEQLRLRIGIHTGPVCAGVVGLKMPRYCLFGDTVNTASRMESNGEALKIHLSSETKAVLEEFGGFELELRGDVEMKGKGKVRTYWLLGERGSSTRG
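Compound pre-incubated 30 min at room temperature on GloSensor-loaded HEK293 cells stably carrying hNpr1 and the pGS-40F cGMP biosensor. Stimulation uses hNppA at 0.1 nM final; luminescence is taken at baseline and 20 min post-agonist.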
Npr1 antag conf – confirmation of human Npr1 natriuretic peptide receptor antagonists; 1,400 tested, 76% active; AID 1347044; shares compounds with NPR1 antag; HEK293 hNpr1 cGMP GloSensor luminescence, ANP-stimulated; Potency, µM (doses to about 57.6 µM), usual class: inhibitors; further: nearly all actives have a fitted effect of over 70% in size
Npr2 selectivity – hNpr2 antagonism, selectivity versus Npr1; 1,400 tested, 67% active; shares compounds with NPR1 antag; Potency, µM (top dose mostly 57.6 µM), actives largely listed as inhibitors; AID 1347046; HEK293 hNpr2 GloSensor cGMP luminescence, CNP-stimulated; further: nearly all actives have a fitted effect of over 70% in size
FLuc inh counter – inhibits firefly luciferase, false Npr1 antagonist flag; shares compounds with NPR1 antag; purified FLuc enzyme, luminescence, Km substrate; Potency, µM (doses to about 57.6 µM), usual class: inhibitors; 1,400 tested, 0.7% active; active means well fitted curve in the direction sought with a large enough effect; inconclusive means small, poorly fitted or top-dose-only effect, or another doubt; inactive means no such curve, though single readings can be large; an effect the other way counts as inactive or inconclusive
GloSensor ctrl – reduces cGMP signal in GloSensor control cells | shares compounds with NPR1 antag | Potency, µM (titrated, usually from 57.6 µM), most hits filed as inhibitors | HEK293 GloSensor cGMP, SNP-stimulated, luminescence | AID 1347051 | 1,400 tested, 69% active; further: nearly all actives have a fitted effect of over 70% in size
Of the large screens only hits and unclear results are named; the others gave an inactive call (follow-up assays come after a bar, where shown). Unless noted, the call rests on the fitted dose curve.

CC(C)(C)OC(=O)N1CC(NCc2ccc(-c3ccc(OC(F)(F)F)cc3)cc2)C1	HEK cytotox inconclusive, NIH3T3 tox inconclusive (no result: FLuc inh, NPR1 antag) | Npr1 antag conf 22µM | Npr2 selectivity 22µM | FLuc inh counter inactive | GloSensor ctrl 17µM
COc1cccc(-c2ccc(C(=O)N3CCC(NC(=O)NC4CCCC4)CC3)cc2)c1	none (no result: FLuc inh, NPR1 antag)
COC(=O)CC(NC(=O)N1CCc2nc(-c3ccccc3)[nH]c2C1)c1ccccc1 (centres undefined)	none (no result: FLuc inh, NPR1 antag)
COc1c[nH]c(CN2CCCC(Nc3ccc(C(C)C)cc3)C2)cc1=O (centres undefined)	HEK cytotox inconclusive, NIH3T3 tox inconclusive, NPR1 antag inconclusive | Npr1 antag conf 22µM | Npr2 selectivity 19µM | FLuc inh counter inactive | GloSensor ctrl 22µM
O=C(c1cccs1)N1CCC2(CC1)CC(Cc1ccc(F)cc1)CCO2 (centres undefined)	HEK cytotox inconclusive, NIH3T3 tox inconclusive, NPR1 antag 11µM | Npr1 antag conf 27µM | Npr2 selectivity 27µM | FLuc inh counter inactive | GloSensor ctrl 27µM
O=C(Nc1cccnc1)c1cc(-c2ccccc2F)cc2c1OCCN2Cc1cccnc1	HEK cytotox inconclusive, NIH3T3 tox 40µM, NPR1 antag inconclusive | Npr1 antag conf inconclusive | Npr2 selectivity 31µM | FLuc inh counter inactive | GloSensor ctrl inactive
CN(CCn1ccnc1-c1ccc(CO)o1)S(C)(=O)=O	none
COCc1cc(N2CCC(c3cccc(OC)c3OC)C2)ncn1 (centres undefined)	HEK cytotox inconclusive, NIH3T3 tox inconclusive, NPR1 antag 3.2µM | Npr1 antag conf 3.1µM | Npr2 selectivity 4.8µM | FLuc inh counter inactive | GloSensor ctrl 3.1µM
COC(=O)c1ccc(NC(=O)N2CCCC(CN3CCOCC3)CC2)cc1 (centres undefined)	none
COc1ccc(-c2noc(CC3CCN(C(=O)c4ccc(OC)c(OC)c4)CC3)n2)cc1	HEK cytotox inconclusive, NIH3T3 tox inconclusive, NPR1 antag 3.5µM | Npr1 antag conf 6.9µM | Npr2 selectivity 6.9µM | FLuc inh counter inactive | GloSensor ctrl 5.4µM
O=C(NC1CCN(CCn2nc3n(c2=O)CCCC3)C1)c1ccc2c(c1)OCO2 (centres undefined)	none (no result: FLuc inh, NPR1 antag)
Nc1ncccc1CN1CCC2(CC1)COCCN2C(=O)OCc1ccccc1	HEK cytotox inconclusive, NIH3T3 tox inconclusive, NPR1 antag 7.9µM | Npr1 antag conf 11µM | Npr2 selectivity 11µM | FLuc inh counter inactive | GloSensor ctrl 11µM
CN1C[C@@H](NC(=O)c2ccccc2)C[C@H]1c1nc(-c2ccc(F)cc2)no1	HEK cytotox inconclusive
Cc1nn(C)c(C)c1CCCN(C)C(=O)c1ccc2c(c1)C(O)CCCCCN2C (centres undefined)	HEK cytotox 35µM, NIH3T3 tox inconclusive, NPR1 antag 11µM | Npr1 antag conf 12µM | Npr2 selectivity 14µM | FLuc inh counter inactive | GloSensor ctrl 9.7µM
O=C(O)C1(Oc2ccc3ncccc3c2)CCN(Cc2cccnc2)CC1	none
O=C(NCc1ccccc1)c1ccccc1OC1CN(Cc2ccsc2)C1	HEK cytotox inconclusive, NIH3T3 tox 28µM | Npr1 antag conf inconclusive | Npr2 selectivity inactive | FLuc inh counter inactive | GloSensor ctrl inactive
CC1=NS(=O)(=O)N(C)C=C1C(=O)OCc1nc(-c2ccc(OC(F)(F)F)cc2)no1	HEK cytotox 40µM, NIH3T3 tox inconclusive, NPR1 antag 10µM | Npr1 antag conf 15µM | Npr2 selectivity 14µM | FLuc inh counter inactive | GloSensor ctrl 12µM
CC1(C)[C@H](Cc2cc(CCO)on2)C[C@@H]1NC1CCOCC1	none
